For 40 compounds, Percent Effect results are on record in ChEMBL document CHEMBL3988442, “University of Dundee, Small-Polar-MMV Screening Library” (2021).

The assay concerns the target Shiga toxin 2 (Escherichia coli O157:H7) (UniProt P09385+P09386). In words: E. coli 0.157:H7 Shiga Toxin SOP - stx2 screening assay. The format is functional. Further details: scale not given: direction of the effect not stated beside the values. Particulars: 30 µM.
In the case of `CC(C)c1ccc(C(O)Cn2c(=O)c(C#N)cn(C3CC3)c2=O)cc1` (stereo not given), the Percent Effect worked out at 14.3%. With `CCn1ccnc1CN1CCC(N(C)Cc2ncc(C)o2)C1` (stereo not given) the figure was -39.6%; with `CC1CCN(Cn2nc(-c3ccc(F)cc3)oc2=O)CC1`, -14.8%. To `CCN(CC)C(C(=O)NCc1ccc(N2CCCC2)nc1)C(C)C` (stereo not given) belongs 9.3%; to `Cc1cc(CN(C)Cc2cc3c(cc2OC(F)F)OCO3)on1`, 19.4%. Turning to `CN(Cc1cscn1)C1CCCN(Cc2noc(C3CC3)n2)C1` (stereo not given), the Percent Effect turned out to be 0.508%.

As to `CCn1nc(C)c2nnn(CC(=O)Nc3c(C)cccc3C)c(=O)c21`, the Percent Effect was -11.8%.

As to `CC(C)c1noc(CCCC(=O)N2CCC(Cc3cccnc3)CC2)n1`, the Percent Effect was determined as 0.87%.

Take `CCn1ccnc1CN1CCN(CC(=O)NC(C)(C#N)C2CC2)CC1` (stereo not given): the Percent Effect is 27.2%.

Regarding `CN(CCCNc1cc(N2CCCC2CO)ncn1)S(C)(=O)=O` (stereo not given), the Percent Effect is -30%. To `O=C(c1cccs1)N1CC[C@H](O)[C@@H]1Cc1ccccc1` belongs -7.22%; to `Cc1ccc(C(=O)N2CCC3(CC2)CC(N2CCCC2)C3)cc1`, -9.41%; to `CC(Cn1cccn1)NC(=O)NCc1ccc(S(N)(=O)=O)cc1` (stereo not given), 14.9%. In the case of `COc1ccc(OC)c(C2C3=C(COC3=O)Nc3[nH]nc(C)c32)c1` (stereo not given), the Percent Effect is -22.3%. Regarding `Cc1cc(N2CCC(c3nnc(CN(C)C)n3C3CC3)CC2)ccn1`, the Percent Effect was -33.5%.

For `O=C(c1cccs1)N1CCC2(C1)c1ccccc1S(=O)(=O)N2CC1CC1` (stereo not given), the Percent Effect came out at 6.62%. For `Cn1ncc2c1NC(=O)CC2c1ccc(Cl)cc1Cl` (stereo not given), the Percent Effect is -26.2%. With `O=C(Nc1cccc(N2CCCC2)c1)C1CCCN1c1nccs1` (stereo not given) the figure was -4.67%. To `O=C(CN1CCCC(c2ccc(C(=O)O)cc2)C1)NC1CC1` (stereo not given) belongs 6.8%; to `Cc1cnc(CN(C)C2CCN(Cc3ccccc3C#N)C2)o1` (stereo not given), -34.4%. `COc1ccc(C(=O)N2CC[C@H](CO)[C@H](O)C2)c(C)c1`: the Percent Effect came out at 9.86%. To `O=C(c1ccc(F)c(Cl)c1)N1C[C@@H]2CC[C@H](C1)N(Cc1ccccc1)C2` belongs -25.3%; to `CCC1CN(C(=O)NCCOc2ccc3c(c2)OCO3)CCO1` (stereo not given), -17.6%. With `CN(C)c1cc2c(nn1)CCN(C(=O)C1Cc3ccccc3S1)C2` (stereo not given), the Percent Effect is -20.9%. For `Cn1cnc2c1CCN(CCCOc1ccc(C#N)cc1)C2`, the Percent Effect was -24.8%.

As for `Cc1ccc(N2CCN(C(=O)COc3ccccc3)CC2)nn1`, the Percent Effect was -66.5%. To `COCCn1cc(C(=O)N2CCCC2c2cccc(F)c2)ccc1=O` (stereo not given) belongs -4.86%; to `CCOc1ccccc1C(CC(=O)Nc1nc(C)cs1)NC(C)=O` (stereo not given), 30.8%. With `Cc1ncoc1C(=O)N1C[C@H]2CCC[C@@]2(COCC2CCOCC2)C1` the figure was 3.67%; with `CNS(=O)(=O)c1ccc(C(=O)N2CCCC2c2cnn(C)c2)o1` (stereo not given), -29.3%.

Turning to `Oc1cc(CCC2CCCCN2)cc(-c2ccncc2)c1` (stereo not given), the Percent Effect is -42.2%. With `CCCC(C)C(=O)N1CCC(n2cccc2C(=O)OC)CC1` (stereo not given) the figure was -16.1%; with `Cc1ccc(-c2cc(C(=O)NC(C)C(=O)N3CCCCC3)on2)cc1` (stereo not given), -5.52%. Take `O=C(CN1CCOC(Cn2cccn2)C1)Nc1nncs1` (stereo not given): the Percent Effect is -15.4%.

For `Cc1cc(C(=O)N2CCc3nnc(N(C)C)cc3C2)c(C)n1C1CC1`, the Percent Effect was -0.445%. In the case of `O=C1CC2(CCN(CC3CC3)C2)CN1c1ccc2c(c1)OCO2` (stereo not given), the Percent Effect was -55.4%. Consider `O=C(c1cnn2c1OCCC2)N1CCN(C/C=C/c2ccccc2)CC1`, for which the Percent Effect is -6.18%. To `Cc1cnc(Nc2nccnc2C2CCN(C)CC2)s1` belongs -20.6%; to `c1ccc(-c2nc(CN3CCCC3Cn3cncn3)cs2)cc1` (stereo not given), 5.25%. Regarding `N#Cc1cccc(S(=O)(=O)NC(=O)COC2CCCC2)c1`, the Percent Effect is -31%.
